High-throughput results as filed in PubChem.
This is a sample that favours compounds with a hit; in the whole collection about 1.2% have one here.
CR mimetic SO = caloric restriction mimetics inhibiting age-related superoxide in yeast. S. cerevisiae aged cells, superoxide DHE fluorescence; active compounds read low. superoxide response (% of plate mean), % at 10 µM. actives 0.18% (n = 330,000). AID 2690;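 active = superoxide response under a set limit, about three screen SD below normal, cut at about 65% in these data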;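 note: yeast aged for seven days with compound at 30 °C before DHE staining; 100% = average MFI of all compound-treated wells on the plate with controls excluded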
ABCB6 inh MLPCN = inhibitors of human ABC transporter ABCB6. Q9NP58. K562-ABCB6 porphyrin accumulation, flow cytometry, 1 h; active compounds read low. fluorescence ratio to DMSO, % at 10 µM. actives 0.19% (n = 360,000);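 active = fluorescence ratio to DMSO below 75%, the collection mean minus 3 SD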;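 note: signal is porphyrin accumulated inside mitochondria; 100% equals median channel fluorescence of DMSO control wells; lower ratio means ABCB6 inhibition with less porphyrin fluorescence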
Target sequence (Q9NP58 whole entry, looked up): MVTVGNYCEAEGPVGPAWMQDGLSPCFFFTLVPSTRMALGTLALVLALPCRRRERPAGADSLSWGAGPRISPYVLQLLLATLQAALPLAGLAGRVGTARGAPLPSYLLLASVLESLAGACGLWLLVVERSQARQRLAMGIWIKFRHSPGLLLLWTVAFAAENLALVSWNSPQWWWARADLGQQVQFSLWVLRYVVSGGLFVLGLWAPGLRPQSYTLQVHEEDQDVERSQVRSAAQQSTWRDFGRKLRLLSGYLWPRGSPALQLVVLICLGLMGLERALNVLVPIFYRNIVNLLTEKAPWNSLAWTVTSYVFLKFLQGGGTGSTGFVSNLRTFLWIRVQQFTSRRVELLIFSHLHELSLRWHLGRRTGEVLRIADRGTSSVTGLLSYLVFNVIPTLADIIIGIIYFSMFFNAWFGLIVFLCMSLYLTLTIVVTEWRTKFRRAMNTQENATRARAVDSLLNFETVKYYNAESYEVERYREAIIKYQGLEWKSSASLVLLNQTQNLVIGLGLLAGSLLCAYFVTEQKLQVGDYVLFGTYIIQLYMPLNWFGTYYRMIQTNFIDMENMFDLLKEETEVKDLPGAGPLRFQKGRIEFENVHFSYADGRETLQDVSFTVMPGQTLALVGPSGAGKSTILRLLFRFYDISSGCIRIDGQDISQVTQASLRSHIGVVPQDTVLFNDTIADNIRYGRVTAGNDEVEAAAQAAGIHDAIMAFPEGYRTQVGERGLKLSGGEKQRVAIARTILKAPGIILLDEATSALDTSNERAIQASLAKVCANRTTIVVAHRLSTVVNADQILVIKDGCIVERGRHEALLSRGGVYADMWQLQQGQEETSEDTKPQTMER
Platelet DG rel = platelet dense granule release activity; human platelet-rich plasma, SFLLRN dense granule ATP release, luminescence; inhibition, %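 (compounds screened at 7.5 µM in platelet-rich plasma)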; actives 0.22% (n = 300,000);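 active = mean replicate score, as percent of positive control, at or above 50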
VLA-4 inh = inhibition in a human VLA-4 binding assay; VLA-4 expressing cells, ligand binding flow cytometry; actives 0.2% (n = 330,000); inhibition, % (about 7 µM as worked out from the volumes in the protocol); AID 2557; in the data active = inhibition above about 50%
SKN-1 inh = inhibitors of C. elegans SKN-1. AID 624304. C. elegans VP596 Pgst-4::GFP/RFP ratio, acrylamide-induced, 24 h. inhibition, % at 21.8 µM. actives 0.49% (n = 360,000);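 active = interference check ratio from 0.5 to 1.5 plus GFP to RFP signal ratio inhibition reaching or exceeding a fixed threshold, cut at about 30% in these data, passing the limit was not always enough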
ABCB6 inh CP1 = human ABCB6 transporter inhibition | shares compounds with ABCB6 inh MLPCN | K562-ABCB6 porphyrin accumulation, flow cytometry, 1 h; active compounds read low | ratio response (% of DMSO), % at 10 µM | 700 tested, under 10 active;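 active = repeat-averaged ratio response below 75% of DMSO, the collection mean minus 3 SD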;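 note: median porphyrin fluorescence at 575 nm with 488 nm excitation from mitochondria; lower ratio means less porphyrin signal so ABCB6 inhibition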
K562 vector FC = activity in empty-vector K562 counter-screen for ABCB6 inhibitors. shares compounds with ABCB6 inh MLPCN. K562 empty-vector cells, flow cytometry fluorescence, 1 h. AID 624484. 25 tested, under 10 active. percent response (fluorescence), % at 100 µM;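 active = compounds whose half-maximal effective concentration is below 100 µM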
Numbers without * were called inactive; i = inactive; / = no result given.

SMILES	CR mimetic SO	ABCB6 inh MLPCN	Platelet DG rel	VLA-4 inh	SKN-1 inh	ABCB6 inh CP1	others
c1ccc(Nc2nc(-c3cccnc3)cs2)nc1	92	88	21	-1	15	/
N#Cc1cccc(C=C(C(=O)c2ccccc2)c2ccccc2)c1	/	96	/	/	3	/
CC1=NN(c2ccccc2)C(=O)C1N=Nc1ccccc1 (stereo unspecified)	130	102	-3	21	9	/
Fc1ccc(Cc2nnc(-c3cccs3)o2)cc1	98	97	-1	-4	7	/
COc1ccc(CNS(=O)(=O)NCc2ccccc2F)cc1	109	70*	/	-8	3	96
CN(C)/N=C/C=C1\CCC/C(=C/c2cccs2)C1=O	105	102	6	6	18	/
O=S(=O)(c1ccccc1)N1CCN(Cc2ccccc2)CC1	101	93	1	-2	-7	/
CC1(C(=O)NS(=O)(=O)c2ccc(C#N)cc2)CCN1C(=O)C1(c2ccccc2)CCCC1 (stereo unspecified)	/	101	/	/	17	100
Cc1ccc2nc(NC(=O)c3ccccn3)sc2c1	89	106	29	10	11	/
CC(=O)Nc1nc(-c2ccc([N+](=O)[O-])cc2)cs1	93	97	1	1	1	/
O=c1[nH]c(=S)[nH]c2c1C(c1ccc(Cl)cc1)OC(C1CCCCC1)C2 (stereo unspecified)	/	100	/	/	-2	/
CC(C)(C)C(c1nc2ccccc2[nH]1)n1c(-c2ccsc2)nc2ccccc21 (stereo unspecified)	/	/	/	/	14	/
Cc1cc(=O)oc2c(C)c(OC(C)C(=O)NC(Cc3c[nH]c4ccc(O)cc34)C(=O)O)ccc12 (stereo unspecified)	103	95	-4	0	1	/
Cc1ccc(Cn2nnc3c(=O)[nH]c(C4CCN(C(=O)c5cccs5)CC4)nc32)cc1	122	100	-6	1	3	98
Cn1c(=O)[nH]c(=O)c2c1nc(CN1CCN(c3cccc(Cl)c3)CC1)n2Cc1ccccc1Cl	97	101	2	26	11	/
Cc1ccccc1Cc1c(C)nc2c(C(=O)NCc3ccco3)cnn2c1C	115	70*	2	-2	3	99
O=C(O)C1=CCC(c2ccc(Cl)c(Cl)c2)N(S(=O)(=O)c2ccc(F)cc2)C1c1cccc(F)c1 (stereo unspecified)	/	/	/	/	2	/
Cc1cccc(C)c1NC(=O)c1nc(S(=O)(=O)Cc2ccccc2)ncc1Cl	111	93	17	9	9	/	K562 vector FC=237
CSCCC(c1nnnn1C1CCCCC1)N1CCN(C/C=C/c2ccccc2)CC1 (stereo unspecified)	/	108	/	/	2	/
O=C(N/N=C/c1cccnc1)c1cc(-c2ccc(Cl)cc2)nc2ccccc12	101	96	4	30	0	/
COCCOC(=O)N1CCCCC1c1cc(C(=O)Nc2cccc3c2CCCC3)no1 (stereo unspecified)	/	99	/	/	14	/
CCOC(=O)Cc1nnc(Nc2ccc(C(=O)NC)cc2)c2ccccc12	105	104	-1	-4	-7	/
CCc1nc2ccc(C(=O)NCc3ccc(OC)cc3)cn2c1N(C)CCC(C)C	/	166	/	/	5	/
Cc1ccc(-n2nnnc2SCC(=O)NNC(=O)c2ccc([N+](=O)[O-])cc2)cc1	111	99	-1	-1	0	/
CC12CCC(C(=O)N(CCCCN3CCN(c4ccccn4)CC3)C1=O)C2(C)C (stereo unspecified)	102	58*	9	2	6	99
SMILES	CR mimetic SO	ABCB6 inh MLPCN	Platelet DG rel	VLA-4 inh	SKN-1 inh	ABCB6 inh CP1	others
COc1cccc(-c2sc3ccc(OC)cc3c2-c2cc(F)cc(OC)c2)c1	91	94	/	-11	10	/
Cn1c(=O)c2c(ncn2CC(=O)NC(C)(C)C)n(C)c1=O	103	74*	-4	-8	-10	99
O=c1oc2cc(OCc3c(F)cccc3Cl)ccc2cc1-c1ccccn1	96	93	2	7	-8	/
CCCCOC(=O)Nc1ccc(C(N)=O)cc1	99	93	10	14	18	/
CC1(C(=O)NS(=O)(=O)c2ccc3c(c2)CCO3)CCN1C(=O)C1(c2ccc(Cl)cc2)CCC1 (stereo unspecified)	/	87	/	/	2	96
CC(C)c1ccc(NC(=O)C2CC(=O)N(C3CCCC3)C2)cc1 (stereo unspecified)	83	101	-7	-12	-8	/
COc1ccccc1C(=O)Nc1ccnn1C1CCN(C(=O)c2ccoc2)CC1	94	74*	-3	7	10	98
CC1(C(=O)NCc2ccccc2)CSCC(=O)N1Cc1cccc(C(F)(F)F)c1 (stereo unspecified)	/	/	/	/	-14	/
Cc1ccc(-c2csc(C(O)c3ccc(F)c(F)c3)n2)cc1C (stereo unspecified)	/	98	/	/	11	/
O=C(NCCNC(=O)c1ccc(-c2cc(Cl)ccc2Cl)o1)c1cnccn1	/	89	/	/	9	/
Oc1cccc(-c2sc3ccccc3c2-c2ccc(OCCN3CCCCC3)cc2)c1	/	103	/	/	12	/
Cc1cc2ccccc2n2c(SCC(=O)Nc3ccc(S(=O)(=O)N4CCC(C)CC4)cc3)nnc12	107	68*	6	12	3	99
Cc1ccc(-c2noc(-c3ccccc3F)n2)cc1	94	101	11	-9	23	/
CC1(C(=O)NS(=O)(=O)c2cccc(OC(F)F)c2)CCN1C(=O)C1CCCCC1 (stereo unspecified)	/	101	/	/	12	/
COc1ccc(CNC(=O)CSc2nnc(C)s2)cc1	100	74*	1	2	17	97
COc1ccc(/C=N/NC(=O)c2ccncc2)c(C(=O)O)c1OC	i	97	-2	3	-1	/
COC(=O)N1CCCCC1c1cc(C(=O)NCc2ccc(Cl)c(Cl)c2)no1 (stereo unspecified)	/	94	/	/	21	/
